Records with an inconclusive call do not appear. Calls of active or inactive are those of the source. Unless noted, the call rests on the fitted dose curve; in most records, active means well fitted curve in the direction sought with a large enough effect in the repeat runs; inconclusive means weak or mixed curves; inactive means no such curve, though single readings can be large; an effect the other way counts as inactive or inconclusive.
Experiments:
[1] = qHTS assay to identify small molecule antagonists of the estrogen related receptor (ERR) signaling pathway from Tox21 library - cell viability counter screen (AID 1224834); further: nearly all actives have a fitted effect of over 30% in size
In short: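 ERR reporter cells, 2,000 per well, rested 6 h, then exposed to compound in DMSO for 17.5 hours at 37 C. Viability read as fluorescence after 30 min with CellTiter-Fluor.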

[2] = target: Luciferin 4-monooxygenase (Photinus pyralis) (UniProt P08659); test: qHTS assay to identify small molecule inhibitors of firefly luciferase (AID 1224835); further: nearly all actives have a fitted effect of over 25% in size
In short: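 Inhibition of purified Photinus luciferase is measured by luminescence. Substrate levels (D-luciferin, ATP) sit at their KM values. Each compound is tested in a concentration series.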

[3] = qHTS assay to identify small molecule agonists of the constitutive androstane receptor (CAR) signaling pathway - cell viability counter screen (AID 1224836); further: nearly all actives have a fitted effect of over 45% in size
In short: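 Double-stable HepG2 hepatoma cells (hCAR plus CYP2B6-2.2kb) are treated for 23 h at 37 C with test compounds in 15-point concentration series. PK11195 at 0.75 uM final is co-added. Cell viability is quantified by CellTiter-Fluor.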

[4] = qHTS assay to identify small molecule antagonists of the constitutive androstane receptor (CAR) signaling pathway - cell viability counter screen (AID 1224837); further: nearly all actives have a fitted effect of over 45% in size
In short: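 HepG2 cells stably carrying hCAR and CYP2B6-2.2kb reporter, stimulated with 50 nM CITCO and compounds at 15 concentrations for 23 h at 37 C. Viability measured by CellTiter-Fluor fluorescence.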

[5] = target: Nuclear receptor subfamily 1 group I member 3 (Homo sapiens) (UniProt Q14994); test: qHTS assay to identify small molecule agonists of the constitutive androstane receptor (CAR) signaling pathway (AID 1224839); further: nearly all actives have a fitted effect of over 15% in size
In short: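 Readout: firefly luciferase luminescence via ONE-Glo. System: HepG2 double-stable for hCAR and CYP2B6-2.2kb. Conditions: 15-point compound titration, PK11195 at 0.75 uM final, 24 h incubation.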

[6] = qHTS assay to identify small molecule antagonists of the estrogen related receptor signaling pathway with the pleiotropic PPARgamma coactivator (PGC) from Tox21 10K library - cell viability counter screen (AID 1224840; active means well fitted cell-killing curve with a large enough effect in the repeat runs, not every such curve was filed as active; further: nearly all actives have a fitted effect of over 40% in size)
In short: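 PGC/ERR cells (2,000/well) plated 6 h, then compound-treated for 17.5 h at 37 C. Viability measured by CellTiter-Fluor fluorescence after 30 min at 37 C, multiplexed with the pathway assay.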

[7] = target: Thyrotropin receptor (Homo sapiens) (UniProt P16473); test: qHTS assay to identify small molecule agonists of the thyroid stimulating hormone receptor (TSHR) signaling pathway (AID 1224843; calls by dose curve; further: nearly all actives have a fitted effect of over 45% in size)
In short: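 HEK293 cells stably bearing the thyrotropin receptor were plated at 800 cells/well and challenged with compound (30 min, RT). Accumulated cAMP was quantified via cAMP-d2 competing for cryptate-tagged antibody.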

[8] = qHTS assay to identify small molecule agonists of the hypoxia (HIF-1) signaling pathway - cell viability counter screen (AID 1224844; calls by dose curve; further: nearly all actives have a fitted effect of over 50% in size)
In short: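 HRE-bla ME-180 cells, 2,000/well in 0.5% dialyzed FBS medium, treated 17 h at 37C with compounds. Viability read in the same wells as the bla reporter, by CellTiter-Glo luminescence after 30 min at room temperature.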

[9] = qHTS assay to identify small molecule agonists of H2AX (AID 1224845; active means well fitted activation curve with a large enough effect in the signal ratio in the repeat runs, not every such curve was filed as active; the % refers to the signal ratio)
In short: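 Phospho-H2AX Ser139 measured by HTRF (ex 320 nm; em 665 and 620 nm) after 24 hr antibody incubation. Compounds, 15 concentrations, 0.76% DMSO, were applied to CHO-K1 cells for 3hr at 37C before lysis.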

[10] = qHTS assay to identify small molecule agonists of the hypoxia (HIF-1) signaling pathway (AID 1224846; active means well fitted activation curve with a large enough effect in the signal ratio in the repeat runs, not every such curve was filed as active; the % refers to the signal ratio)
In short: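 HRE-bla ME-180 beta-lactamase reporter cells in medium with 0.5% dialyzed FBS, pre-incubated 5 h then exposed to compounds 17 h at 37C, 5% CO2; reporter induction read with CCF4-AM FRET substrate.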

[11] = qHTS RealTime-Glo MT Cell Viability Assay in HepG2 cells - 24 hour (AID 1224867); further: nearly all actives have a fitted effect of over 50% in size
In short: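 Compound treatment began 5 h after plating HepG2 cells (600/well) with NanoLuc luciferase and prosubstrate. Plates stayed at 37 C for 40 h; luminescence was captured at six time points, 0 h through 40 h.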

[12] = qHTS RealTime-Glo MT Cell Viability Assay in HEK293 cells - 32 hour (AID 1224868); further: top concentration of the series differs between compounds; nearly all actives have a fitted effect of over 50% in size
In short: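 Quantitative high-throughput screen of the Tox21 10K library in HEK293: cells and RealTime-Glo reagents plated together, compound added at 5 h, luminescence monitored through 40 h at 37 C.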

[13] = target: Nuclear receptor subfamily 1 group I member 3 (Homo sapiens) (UniProt Q14994); test: qHTS assay to identify small molecule antagonists of the constitutive androstane receptor (CAR) signaling pathway (AID 1224838); further: nearly all actives have a fitted effect of over 40% in size
In short: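 HepG2 cells stably carrying hCAR and a CYP2B6-2.2kb luciferase reporter, seeded 4 hrs before compound (15 concentrations). Stimulated with 50 nM CITCO for 24 hr at 37 C. ONE-Glo luminescence read after 30 min at room temperature.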

[14] = qHTS assay to identify small molecule agonists of H2AX - cell viability counter screen (AID 1224847; calls by dose curve;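 further: wild-type CHO-K1 cells; top concentration of the series differs between compounds; nearly all actives have a fitted effect of over 30% in size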)
In short: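 For this counter screen, overnight-attached CHO-K1 cells received test compounds (15 concentrations, 0.76% DMSO final); 3 hr later at 37C, CellTiter-Glo reagent was added and luminescence recorded after 30 min at room temperature.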

[15] = A CellTox Green Cytotoxicity Assay to monitor cytotoxicity in HEK293 cells - 0 hour (AID 1224869); further: nearly all actives have a fitted effect of over 50% in size
In short: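 HEK293 cells, 600/well, were preincubated 5 hours and then exposed to compounds at 37 C for up to 40 hours. A cell-impermeant cyanine dye staining dead-cell DNA was read by fluorescence at 0, 8, 16, 24, 32 and 40 h time points.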

[16] = qHTS RealTime-Glo MT Cell Viability Assay in HepG2 cells - 40 hour (AID 1224870); further: nearly all actives have a fitted effect of over 50% in size
In short: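 Real-time viability: cells seeded at 600 per well together with NanoLuc and cell-permeant prosubstrate, compounds added after 5 h incubation. Luminescence tracked at 0, 8, 16, 24, 32 and 40 h of exposure.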

[17] = qHTS assay to identify small molecule antagonists of the estrogen related receptor signaling pathway with the pleiotropic PPARgamma coactivator (PGC) from Tox21 10K library (AID 1224841; call rule not given here)
In short: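 PGC/ERR cell line, 2,000 cells/well, pre-incubated 6 hours at 37 C, then exposed to compounds for 18 hours at 37 C; luciferase read with One-Glo luminescence after 30 min at room temperature.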

[18] = qHTS assay to identify small molecule agonists of the estrogen related receptor signaling pathway with the pleiotropic PPARgamma coactivator (PGC) from Tox21 10K library (AID 1224842); further: nearly all actives have a fitted effect of over 15% in size
In short: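 Luminescence from One-Glo (30 min, room temperature) measured after PGC/ERR cells had 18 h at 37 C with pinned compound (23 nL in DMSO). Cells had been seeded at 2,000 per well and pre-incubated 6 h.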

[19] = qHTS assay to identify small molecule antagonists of the estrogen related receptor (ERR) signaling pathway from Tox21 library (AID 1224848); further: nearly all actives have a fitted effect of over 50% in size
In short: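 Reading was by luminescence 30 min after ONE-Glo addition. Before that, ERR cells at 2,000 per well had rested 6 h at 37 C/5% CO2 and then received pin-tooled compounds in DMSO for 18 h at 37 C.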

[20] = qHTS assay to identify small molecule agonists of the estrogen related receptor (ERR) signaling pathway from Tox21 library (AID 1224849; calls by dose curve; further: nearly all actives have a fitted effect of over 15% in size); settings: ERR reporter cell line, ONE-Glo luciferase, 18 h; at 92.4 µM (top of the series) unless noted
In short: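 ERR reporter cells (NTP line) pre-incubated 6 hours at 37 C, then exposed to compounds for 18 hours at 37 C. ONE-Glo luciferase luminescence was read after 30 minutes at room temperature.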
On the % scale 0 is the no-effect control and ±100 the full control effect.

Sequence of Luciferin 4-monooxygenase (Photinus pyralis) (P08659 whole entry, looked up): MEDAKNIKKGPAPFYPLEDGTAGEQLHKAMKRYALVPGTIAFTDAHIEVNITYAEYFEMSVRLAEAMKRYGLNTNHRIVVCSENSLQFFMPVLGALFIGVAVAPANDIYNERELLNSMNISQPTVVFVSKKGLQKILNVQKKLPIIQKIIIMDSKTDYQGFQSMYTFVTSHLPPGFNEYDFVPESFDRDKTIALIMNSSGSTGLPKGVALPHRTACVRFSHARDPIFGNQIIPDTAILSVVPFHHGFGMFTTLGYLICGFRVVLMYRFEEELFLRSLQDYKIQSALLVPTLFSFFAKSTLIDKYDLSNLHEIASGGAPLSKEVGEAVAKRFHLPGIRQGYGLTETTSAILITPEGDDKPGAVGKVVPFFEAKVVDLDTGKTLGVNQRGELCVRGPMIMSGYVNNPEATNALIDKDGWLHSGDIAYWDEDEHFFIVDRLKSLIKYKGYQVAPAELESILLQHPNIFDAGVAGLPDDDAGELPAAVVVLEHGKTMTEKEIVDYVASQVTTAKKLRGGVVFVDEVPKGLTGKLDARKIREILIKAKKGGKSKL
Sequence of Thyrotropin receptor (Homo sapiens) (P16473 whole entry, looked up): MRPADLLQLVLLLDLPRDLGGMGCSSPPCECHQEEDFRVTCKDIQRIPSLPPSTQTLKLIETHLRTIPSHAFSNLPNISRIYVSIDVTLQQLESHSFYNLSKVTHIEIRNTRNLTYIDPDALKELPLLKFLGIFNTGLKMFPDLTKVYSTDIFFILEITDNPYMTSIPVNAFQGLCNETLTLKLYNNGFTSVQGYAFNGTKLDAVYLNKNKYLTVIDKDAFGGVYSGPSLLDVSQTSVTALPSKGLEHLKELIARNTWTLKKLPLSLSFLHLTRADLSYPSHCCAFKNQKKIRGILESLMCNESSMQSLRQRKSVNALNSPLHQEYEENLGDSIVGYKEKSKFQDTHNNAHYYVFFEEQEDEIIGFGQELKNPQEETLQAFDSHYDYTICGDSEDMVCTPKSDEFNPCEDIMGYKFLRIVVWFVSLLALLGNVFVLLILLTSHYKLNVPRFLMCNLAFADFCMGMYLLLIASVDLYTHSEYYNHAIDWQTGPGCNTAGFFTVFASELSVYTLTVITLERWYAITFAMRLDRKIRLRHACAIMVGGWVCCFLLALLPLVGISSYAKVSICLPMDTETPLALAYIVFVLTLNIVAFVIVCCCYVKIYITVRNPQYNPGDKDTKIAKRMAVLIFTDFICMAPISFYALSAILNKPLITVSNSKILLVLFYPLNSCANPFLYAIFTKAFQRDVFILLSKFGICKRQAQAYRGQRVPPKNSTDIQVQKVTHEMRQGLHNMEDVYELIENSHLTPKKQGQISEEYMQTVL
Sequence of Nuclear receptor subfamily 1 group I member 3 (Homo sapiens) (Q14994 whole entry, looked up): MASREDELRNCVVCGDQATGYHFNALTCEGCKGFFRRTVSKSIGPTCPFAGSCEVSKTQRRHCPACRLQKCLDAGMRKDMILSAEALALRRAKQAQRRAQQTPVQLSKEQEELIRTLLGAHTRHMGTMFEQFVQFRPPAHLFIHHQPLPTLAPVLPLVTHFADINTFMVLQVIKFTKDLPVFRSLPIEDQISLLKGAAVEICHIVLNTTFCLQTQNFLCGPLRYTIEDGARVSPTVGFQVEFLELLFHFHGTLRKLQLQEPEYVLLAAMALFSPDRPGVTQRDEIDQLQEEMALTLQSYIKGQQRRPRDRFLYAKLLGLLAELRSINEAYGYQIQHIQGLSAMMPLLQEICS

CC(C)=CCC/C(C)=C/C=N/O
inactive: Potency [1] | Potency [2] | Potency [3] | Potency [4] | Potency [5] | Potency [6] | Potency [7] | Potency [8] | Potency [9] | outcome [10] | outcome [11] | Potency [12]

CCCc1nc(C)c2c(=O)[nH]c(-c3cc(S(=O)(=O)N4CCN(CC)CC4)ccc3OCC)nn12
inactive: Potency [1] | Potency [2] | Potency [3] | Potency [4] | Potency [13] | Potency [5] | Potency [6] | Potency [8] | Potency [9] | outcome [10] | Potency [14] | outcome [11] | Potency [12] | Potency [15] | Potency [16]

SCCOCCOCCS
inactive: Potency [1] | Potency [2] | Potency [3] | Potency [4] | Potency [5] | Potency [6] | Potency [8] | Potency [14] | outcome [11] | Potency [12] | Potency [15] | Potency [16]

CC(C)(O)C(=O)O
inactive: Potency [1] | Potency [2] | Potency [3] | Potency [4] | Potency [13] | Potency [5] | Potency [6] | Potency [8] | Potency [9] | Potency [14] | outcome [11] | Potency [12] | Potency [15]

C[C@@H](O)[C@H]1C(=O)N2C(C(=O)O)=C(S[C@@H]3CN[C@H](CNS(N)(=O)=O)C3)[C@H](C)[C@H]12
inactive: Potency [1] | Potency [2] | Potency [3] | Potency [4] | Potency [13] | Potency [5] | Potency [6] | Potency [7] | Potency [8] | outcome [10] | Potency [14] | outcome [11] | Potency [12] | Potency [15] | Potency [16]

C(/C=C/C=C/Nc1ccccc1)=Nc1ccccc1
inactive: Potency [1] | Potency [2] | Potency [3] | Potency [4] | Potency [13] | Potency [5] | Potency [6] | Potency [8] | Potency [9] | outcome [10] | Potency [14] | outcome [11] | Potency [12] | Potency [15]

CCCCC(CC)COCCC#N (stereo unspecified)
inactive: Potency [1] | Potency [2] | Potency [3] | Potency [4] | Potency [13] | Potency [5] | Potency [6] | Potency [7] | Potency [8] | Potency [9] | Potency [14] | Potency [12] | Potency [16]

O=C(O)c1cc(C(=O)O)cc([N+](=O)[O-])c1
inactive: Potency [1] | Potency [2] | Potency [3] | Potency [4] | Potency [13] | Potency [5] | Potency [6] | Potency [8] | Potency [9] | outcome [10] | Potency [14] | outcome [11] | Potency [12] | Potency [15] | Potency [16]

CCC[Si](OC)(OC)OC
inactive: Potency [1] | Potency [2] | Potency [3] | Potency [4] | Potency [6] | Potency [17] | Potency [18] | Potency [7] | Potency [8] | Potency [9] | outcome [10] | Potency [14] | Potency [19] | activity change, positive = activation [20] -6.41% | outcome [11] | Potency [12] | Potency [15]
